Source: PubChem (National Center for Advancing Translational Sciences (NCATS))
A selection: hits, their analogues and other compounds. The true share with any hit is near 3%.
Caspase-7 inhib – qHTS Assay for Allosteric/Competitive Inhibitors of Caspase-7 | Potency, µM (top dose mostly 57.5 µM), inactives show top-dose activity change, negative = inhibition, hits mostly inhibitors | 0.02% of 75,000 active | recombinant caspase-7, Ac-DEVD-AFC fluorescence rate | AID 889, 2007; active = well fitted inhibition curve with a large enough effect in the main read-out, with a control signal flat, not every such curve was filed as active; inconclusive = small, poorly fitted or top-dose-only effect, or a change in a side signal; note: % of control where 0% means no effect
Target sequence (P55210 24-198 limits assumed): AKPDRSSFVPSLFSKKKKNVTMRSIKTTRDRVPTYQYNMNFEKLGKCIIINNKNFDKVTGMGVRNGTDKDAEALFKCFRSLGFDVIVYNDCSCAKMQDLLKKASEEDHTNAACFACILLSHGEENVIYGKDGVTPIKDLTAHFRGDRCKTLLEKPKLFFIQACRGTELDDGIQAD
Target sequence (P55210 207-303 limits assumed): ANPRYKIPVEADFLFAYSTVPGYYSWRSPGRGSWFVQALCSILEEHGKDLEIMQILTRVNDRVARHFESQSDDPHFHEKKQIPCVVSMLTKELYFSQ
HEK293 cAMP ctrl – qHTS Assay for Agonists of the Thyroid Stimulating Hormone Receptor: Activators of Intracellular cAMP Concentrations in Parental HEK 293; Potency, µM (doses to about 57.1 µM), for the others: top-dose activation, hits mostly activators; parental HEK293 CNG cAMP sensor, membrane potential fluorescence; 2.5% of 73,000 active; note: % of control where 0% means no effect; nearly all actives have a fitted effect of over 55% in size
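Parental HEK 293 cells stably expressing a modified CNG channel (no TSHR) report cAMP rise as membrane depolarization. Membrane potential dye with 100 uM RO 20-1724 was loaded for 60 min at room temperature, then compound added for 30 min; fluorescence read at 590 nm.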
15-hLO inh – qHTS Assay for Inhibitors of 15-hLO (15-human lipoxygenase) | Polyunsaturated fatty acid lipoxygenase ALOX15 (Homo sapiens), P16050 | purified 15hLO-1, xylenol orange hydroperoxide absorbance | Potency, µM (doses to about 57.1 µM), inactives show at the highest dose activity change, negative = inhibition, hits mostly inhibitors | 1.4% of 74,000 active | AID 887, 2007; note: % is set by controls: 0 for no effect and ±100 for the full control effect; nearly all actives have a fitted effect of over 55% in size
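40 nM 15hLO-1 + cpd, 15 min RT; start w/ 50 uM AA (final), 6 min RT; stop/detect w/ 200 uM XO + 300 uM Fe(II) in 50 mM H2SO4, 30 min; A573/A405. Buffer 25 mM Hepes pH 7.5, 0.01% Triton X-100. No-enzyme wells as negative control.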
ALOX15B inhib – qHTS Assay for Inhibitors of 15-hLO-2 (15-human lipoxygenase 2); 0.56% of 110,000 active; Potency, µM (top dose mostly 57.1 µM), for the others: top-dose activity change, negative = inhibition, actives largely listed as inhibitors; purified 15hLO-2, xylenol orange hydroperoxide absorbance; note: % is set by controls: 0 for no effect and ±100 for the full control effect; nearly all actives have a fitted effect of over 60% in size
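Purified human 15hLO-2 (50 nM final) preincubated with compounds 15 min at room temperature in 25 mM Hepes pH 7.5, 0.01% Triton X-100, then 45 uM arachidonic acid added for 90 min; hydroperoxide detected via ferrous/xylenol orange, 573/405 nm absorbance ratio.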
Casp1 inh – qHTS Assay for Allosteric/Competitive Inhibitors of Caspase-1; Potency, µM (doses to about 57.5 µM), for inactives: at the highest dose activity change, negative = inhibition, usual class: inhibitors; Caspase-1 enzyme, Ac-WEHD-AFC fluorogenic rate; 0.03% of 75,000 active; P29466;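 note: plate controls were vehicle for no effect and no substrate for full effect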
Target sequence (P29466 120-297 limits assumed): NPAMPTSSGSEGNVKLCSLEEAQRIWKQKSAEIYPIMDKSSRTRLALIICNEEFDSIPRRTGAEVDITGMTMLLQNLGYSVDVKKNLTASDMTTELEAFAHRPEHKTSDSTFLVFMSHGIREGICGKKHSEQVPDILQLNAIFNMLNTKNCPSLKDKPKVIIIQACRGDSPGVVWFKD
Target sequence (P29466 317-404 limits assumed): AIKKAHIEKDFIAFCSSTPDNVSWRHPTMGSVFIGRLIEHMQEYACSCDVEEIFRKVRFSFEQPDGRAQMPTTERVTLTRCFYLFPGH
TSHR agonist – qHTS Assay for Agonists of the Thyroid Stimulating Hormone Receptor; Thyrotropin receptor (Homo sapiens), P16473; HEK293-CNG-TSHR cells (CNG channel as cAMP sensor), membrane potential dye, cAMP; Potency, µM (highest dose often 57.1 µM), without a hit: top-dose activation, hits mostly activators; 0.48% of 73,000 active; AID 926, 2007; active = well fitted activation curve with a large enough effect in the main read-out, with a control signal flat, not every such curve was filed as active; inconclusive = small, poorly fitted or top-dose-only effect, or a change in a side signal; inactive = no such curve, though single readings can be large or run the other way; % of control where 0% means no effect;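 note: the control signal comes from parental cells without the receptor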
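cAMP rise detected as CNG-channel membrane depolarization by fluorescent dye (emission 590 nm), 30 min after compound, following 60 min dye loading containing 100 uM RO 20-1724 at room temperature. Cells: TSHR/CNG HEK 293, with parental CNG HEK 293 as control.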
Starred values were filed as active, the others as inactive; ? = inconclusive; . = no result shown; [ ] = remark or other dose. Unless noted, calls come from the whole dose curve; as a rule, active = well fitted curve in the direction sought with a large enough effect; inconclusive = small, poorly fitted or top-dose-only effect, or another doubt; inactive = no such curve, though single readings can be large; an effect the other way counts as inactive or inconclusive. Potency is the fitted concentration of half-maximal effect.

SMILES | Caspase-7 inhib | HEK293 cAMP ctrl | 15-hLO inh | ALOX15B inhib | Casp1 inh | TSHR agonist
C#C[C@]1(O)CCC2C3CCC4=Cc5oncc5C[C@@]4(C)C3CC[C@@]21C (stereo partly drawn) | -2.8% | . | -22.0% | -11.5% | -4.0% | .
c1ccc2c(c1)Cn1c-2nc2ccccc21 | -1.2% | 15.8µM* | 1.9% | 4.9% | -3.4% | ?
CSCC[C@@H](C(=O)O)N(C)C | -0.2%[11.5 µM] | 10.8%[11.4 µM] | 3.9%[11.4 µM] | -0.6%[11.4 µM] | -1.8%[11.5 µM] | 15.0%[11.4 µM]
CC12CCC3c4ccc(OCc5ccccc5)cc4CCC3C1CC(O)C2O (stereo not drawn) | -4.9% | . | -25.0% | 0.3% | -0.7% | .
Cc1cccc(OCCn2c(NC(=O)c3ccco3)nc3ccccc32)c1 | -1.7% | 31.6µM* | 7.0% | 13.2% | -4.1% | ?
COc1cccc(-c2cncnc2NCCN2CCOCC2)c1 | -5.8% | 5.4% | ? | -3.7% | -2.4% | 6.4%
CC1/C=C/C=C/C=C/C=C/C=C/C=C/C=C/C(OC2OC(C)C(O)C(N)C2O)CC2O[C@@](O)(CC(O)CC(O)C(O)CCC(O)CC(O)CC(=O)OC(C)[C@H](C)C1O)CC(O)C2C(=O)O (stereo partly drawn) | ? | . | ? | -23.4% | ? | .
CN1CCN(c2ncc3nc(-c4ccc(Cl)cc4)c(=O)n(CCC#N)c3n2)CC1 | ? | ? | 6.4% | 5.2% | . | ?
CC(=O)C1=C(C)NC(SCC(=O)c2ccccc2)=C(C#N)C1c1ccco1 (stereo not drawn) | ? | -2.7% | ? | -21.6% | . | 8.0%
c1ccc(OCCn2c(-c3ccco3)nc3ccccc32)cc1 | -9.8% | 25.1µM* | -23.1% | -8.8% | -4.0% | ?
Cc1cc(C)n2c(=S)[nH]nc2n1 | -0.2% | 8.1% | ? | 6.31µM* | 2.9% | 24.3%
c1cc2c(cc1-c1cnc3n1CCC3)OCCO2 | -1.8% | 20µM* | 25.0% | 12.2% | 3.2% | ?
Cc1cc(C)c2cc(CN(Cc3ccc4c(c3)OCO4)Cc3nnnn3Cc3ccco3)c(=O)[nH]c2c1 | ? | ? | 10µM* | 6.3% | ? | ?
CCN(CC)c1nc(Nc2ccccc2)nc(Oc2ccc(=O)[nH]n2)n1 | -10.8% | 13.8% | -23.1% | 12.4% | -5.8% | 11.5%
O=C(CSc1nc2ccccc2o1)Nc1nc2c(s1)CCCC2 | -3.2% | 31.6µM* | 5.6% | . | -5.2% | ?
Cc1cc(NC(=O)c2cc(-c3ccccn3)nc3ccccc23)no1 | 0.5% | 18.1% | 2.3% | 3.4% | -0.5% | 24.8%
Cc1ccc(-c2csc(=S)n2CC(=O)OCC(=O)NCc2ccco2)cc1 | -8.1% | 31.6µM* | -27.4% | -20.5% | -4.6% | ?
Cc1ccc(S(=O)(=O)N[C@@H](CCc2ccccc2)CC(=O)C(C)(C)C)cc1 | -0.2%[11.5 µM] | 16.4%[11.4 µM] | 3.6%[11.4 µM] | . | -2.3%[11.5 µM] | 15.6%[11.4 µM]
Cc1cc(C)nc(-n2nc(C)cc2NC(=O)CN2CCC(C)CC2)n1 | -1.3% | ? | 23.5% | 9.6% | 3.3% | ?
COC(=O)[C@@]1(Cc2ccc(F)cc2)[C@H]2c3cc(C(=O)N4CCCC4)n(CCc4ccc(OC)c(Br)c4)c3C[C@H]2CN1C(=O)c1ccccc1 | -4.0% | ? | . | 4.6% | -2.8% | ?
Cc1c(=O)n(OCc2ccccc2)c2ccccc2[n+]1[O-] | 0.5% | 1.9%[11.4 µM] | 6.8%[11.4 µM] | -3.6% | 1.4% | 0.8%[11.4 µM]
Cc1cc(C(=O)CSc2nncs2)c(C)n1-c1c(C)n(C)n(-c2ccccc2)c1=O | -2.0% | 4.7% | -2.2% | 0.7% | -0.8% | 6.1%
O=S(=O)(O)CCCc1cccc2ccccc12 | 1.9%[11.5 µM] | 14.3%[11.4 µM] | -0.1%[11.4 µM] | -4.6%[11.4 µM] | -1.2%[11.5 µM] | 8.0%[11.4 µM]
Cc1ccc(OCC(=O)Nc2ccc3c(c2)nc(CCN2CCOCC2)n3C)cc1 | -1.3% | 25.1µM* | -13.3% | 31.2% | -1.6% | ?
CCOC(=O)C1CCN(c2ncnc3c2oc2ccccc23)CC1 | -1.8% | 25.1µM* | -1.1% | 2.1% | -0.4% | ?
C[C@@H]1/C(=N/O)CC2C[C@@H]1C2(C)C | -0.3% | . | -10.1% | 0.1% | -0.7% | .
